Reference: PubChem BioAssay
Results with a measured potency or affinity are listed apart. Records with an inconclusive call do not appear. Activity calls are given as the source filed them.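 The calls were made as follows, unless noted: active = falling signal with fitted half-maximal potency no higher than twice the top valid tested dose; inconclusive = poor fit quality, or flat fit spanning -70% to -30%; inactive = potency over limit, rising signal, or flat fit inside 30%.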

What was measured:
[1] = fungal growth arrest, C. neoformans – Alamar Blue, cherry-picks, dose response (AID 686998); details: Cryptococcus neoformans growth, 24 h; series mostly up to 35 µM
[2] = C. neoformans lysis by adenylate kinase leakage – AK release luminescence, cherry-picks, dose response (AID 687000;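 active = fitted dose curve reaches 40% lysis signal rise at or below the highest valid concentration tested for that sample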;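 also: luminescent detection of adenylate kinase leaking from lysed yeast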); details: 4 h, 100% = twice the neutral-control signal; series mostly up to 15 µM
[3] = viability loss in HepG2 hepatoma cells – cell-based, cherry-picks, set 2, cytotoxicity control, dose response (AID 687002;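 active = a dose-response fit showing signal loss, with half-maximal concentration no higher than twice the top tested dose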); details: ATP luminescence (CellTiter-Glo), 48 h; series mostly up to 26 µM
[4] = viability loss in HeLa cells – cell-based, ATP luminescence, cherry-pick samples, cytotoxicity control, dose response (AID 687004;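 active = a fitted half-maximal concentration no higher than twice the top valid tested dose, with signal falling as cells die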); details: ATP luminescence (CellTiter-Glo), 48 h; series mostly up to 26 µM

Measured: outcome

CN1C(=O)c2cccc3c(S(=O)(=O)N(C)C)ccc1c23
inactive: all assays above

Cc1ccccc1S(=O)(=O)N[C@H]1CC[C@H](CCNS(=O)(=O)c2cccc(F)c2)O[C@H]1CO
inactive: all assays above

COc1ccc(CN(C)C[C@H]2OCCCC[C@@H](C)Oc3ccc(NC(=O)c4ccccc4)cc3C(=O)N([C@H](C)CO)C[C@@H]2C)cc1
inactive: all assays above

C[C@@H]1CN([C@@H](C)CO)C(=O)c2cc(/C=C/c3ccccc3)cnc2O[C@@H]1CN(C)S(C)(=O)=O
inactive: all assays above

CC(C)(C)SCCNC(=O)CN(c1ccc(F)cc1)S(=O)(=O)c1ccccc1
inactive: all assays above

Cc1noc(C)c1S(=O)(=O)N(C)C[C@H]1OCCCC[C@@H](C)Oc2ccc(NC(=O)CCCCCC(=O)Nc3ccccc3N)cc2C(=O)N([C@@H](C)CO)C[C@@H]1C
inactive: all assays above

O=C(NC1CCCC1)N1CCCCN2[C@H](CO)[C@H](c3ccc(-c4cncnc4)cc3)[C@@H]2C1
inactive: all assays above

C[C@H](CO)N1C[C@H](C)[C@@H](CN(C)S(=O)(=O)c2ccccc2)Oc2c(NC(=O)Nc3cccc4ccccc34)cccc2C1=O
inactive: all assays above

CC(C)NC(=O)N(C)C[C@H]1Oc2c(NC(=O)C3CCCCC3)cccc2C(=O)N([C@H](C)CO)C[C@H]1C
inactive: all assays above
